GPT2 inhibitor: GPT2 alanine aminotransferase inhibition; Q8TD30; Recombinant GPT2, coupled pyruvate oxidase/HRP Amplex Red fluorescence; Potency, µM (highest dose often 57.7 µM), usual class: inhibitors; 100,000 tested, 0.25% active; AID 1671188; note: nearly all actives have a fitted effect of over 60% in size
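Fluorescence read-out: pyruvate from GPT2 turnover coupled to pyruvate oxidase, HRP and Amplex Red (0.2mM ThPP, 0.2U/mL PO and HRP, 50uM Amplex final). Substrates 250uM a-KG, 2mM L-alanine; enzyme 10ng/uL; 30 min RT.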
Luciferase inh: blocks purified firefly luciferase enzyme activity | P08659 | purified P. pyralis luciferase, luminescence, biochemical | Potency, µM (highest dose often 115 µM), hits mostly inhibitors | 76,000 tested, 2.5% active | AID 1347043; note: nearly all actives have a fitted effect of over 65% in size
Target sequence (P08659 whole entry, looked up): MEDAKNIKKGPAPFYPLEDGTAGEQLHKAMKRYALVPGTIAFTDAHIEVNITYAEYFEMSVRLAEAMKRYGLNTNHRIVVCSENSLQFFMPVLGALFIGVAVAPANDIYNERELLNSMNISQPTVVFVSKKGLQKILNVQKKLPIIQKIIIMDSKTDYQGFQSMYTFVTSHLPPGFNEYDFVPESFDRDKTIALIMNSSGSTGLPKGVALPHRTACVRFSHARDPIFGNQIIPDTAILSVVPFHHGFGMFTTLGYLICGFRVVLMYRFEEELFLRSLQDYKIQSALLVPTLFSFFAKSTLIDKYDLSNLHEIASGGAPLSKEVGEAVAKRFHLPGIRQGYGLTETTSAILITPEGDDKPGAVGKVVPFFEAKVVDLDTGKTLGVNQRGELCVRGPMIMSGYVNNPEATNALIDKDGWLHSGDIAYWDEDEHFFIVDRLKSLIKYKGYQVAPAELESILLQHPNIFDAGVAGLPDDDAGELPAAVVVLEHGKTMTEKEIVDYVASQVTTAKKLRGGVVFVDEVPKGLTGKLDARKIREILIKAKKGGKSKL
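Luminescence read by CCD imaging after purified firefly luciferase (10nM final) was added to substrate buffer holding 10uM D-luciferin and 10uM ATP, pH 7.5, pre-dosed with compound.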
HEK cytotox: cytotoxic compounds in HEK 293 cells; HEK 293 viability, ATP luminescence (CellTiter-Glo), 48-72 h; Potency, µM (series often up to 115 µM), hits mostly inhibitors; 94,000 tested, 6.6% active; AID 1345083; note: nearly all actives have a fitted effect of over 60% in size
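Luminescence from cellular ATP, measured with CellTiter-Glo, indicates HEK 293 viability. Cells plated at 250 cells/well are treated with compound for 48 or 72 hr at 37 degree Celsius before reagent addition.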
NIH3T3 tox: NIH 3T3 cell cytotoxicity; NIH 3T3 viability, CellTiter-Glo ATP luminescence, 48-72 h; Potency, µM (series often up to 96.7 µM), hits mostly inhibitors; 94,000 tested, 4.3% active; AID 1345082; note: nearly all actives have a fitted effect of over 55% in size
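Cytotoxicity was measured by CellTiter-Glo ATP luminescence after 48 or 72 h compound exposure at 37 °C. Mouse NIH 3T3 fibroblasts were seeded at 400 cells/well and dosed by 23 nL pin transfer.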
NPR1 antag: antagonists of human natriuretic peptide receptor Npr1; HEK293 hNpr1 GloSensor cGMP, ANP-stimulated luminescence; Potency, µM (series often up to 46.3 µM), usual class: inhibitors; 76,000 tested, 1.6% active; AID 1347048; calls by dose curve; note: nearly all actives have a fitted effect of over 60% in size
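Compound pre-incubated 30 min at room temperature on GloSensor-loaded HEK293 cells stably carrying hNpr1 and the pGS-40F cGMP biosensor. Stimulation uses hNppA at 0.1 nM final; luminescence is taken at baseline and 20 min post-agonist.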
Of the large screens only hits and unclear results are named; the others gave an inactive call. This is a sample that favours compounds with a hit; in the whole collection about 10% have one here. Unless noted, calls come from the whole dose curve; as a rule, active = well fitted curve in the direction sought with a large enough effect; inconclusive = small, poorly fitted or top-dose-only effect, or another doubt; inactive = no such curve, though single readings can be large; an effect the other way counts as inactive or inconclusive.

CCCCn1c(=O)c(C(=O)N2CCN([S+](=O)([O-])c3c(C)noc3C)CC2)nc2cccnc21	none (no result: Luciferase inh, NPR1 antag)
Cc1nn(-c2ccccc2)c2c1C(C(C)C)N(C1CCN(C(=O)Cc3cccc(Cl)c3)CC1)C2=O (stereo not given)	none (no result: GPT2 inhibitor, Luciferase inh, NPR1 antag)
COc1ccc(CN2CCC(N3CC4CCCN4C3=O)CC2)cc1 (stereo not given)	none
COc1ccccc1CN1CC(c2noc(-c3cc(C)cc(C)c3)n2)CC1=O (stereo not given)	HEK cytotox 45µM, NIH3T3 tox inconclusive
COc1ccccc1CN1CCCC(c2nn(-c3ccc(Cl)cc3)c(=O)[nH]2)C1 (stereo not given)	HEK cytotox inconclusive, NIH3T3 tox inconclusive
CN1CCCN(S(=O)(=O)c2cccc(Br)c2)c2ccccc21	HEK cytotox 39.8µM, NIH3T3 tox inconclusive
CCc1ccc(NC(=O)NCC2CCOCC2)cc1	Luciferase inh inconclusive
CCCNC(=O)CCC1CCN(c2cc(NCCC)ncn2)CC1	Luciferase inh inconclusive
COc1cccc(-c2cc(-c3c(C)noc3C)cc3c2C(=O)N(C)C3)c1OC	HEK cytotox inconclusive, NIH3T3 tox inconclusive
COc1ccc(-c2nccc3c(=O)cc(N4CCOCC4)oc23)cc1OC	HEK cytotox inconclusive, NIH3T3 tox 10µM
COc1ccc(-c2ccc3c(n2)CN(CCOc2ccccc2)C(=O)CO3)cc1	HEK cytotox inconclusive, NIH3T3 tox inconclusive, NPR1 antag inconclusive
COc1ccc(C2Cn3cnc(C(=O)N4CCC(C(=O)NCCc5ccccc5)CC4)c3CO2)cc1 (stereo not given)	none
O=C1Cc2c(-c3cccc4ccccc34)n[nH]c2CN1CCc1ccncc1	HEK cytotox 79.4µM, NIH3T3 tox inconclusive
O=C(COc1ccccc1)NC[C@H]1Cn2c(-c3ccc(Cl)cc3)cnc2CO1	HEK cytotox 100µM, NIH3T3 tox inconclusive
O=C(c1ccccc1)N1Cc2[nH]cnc2C[C@H]1c1nc(-c2ccc(Cl)cc2)no1	HEK cytotox inconclusive, NIH3T3 tox inconclusive
COc1ccc(C(=O)NC[C@H]2Cn3c(-c4ccc(Cl)cc4)cnc3CO2)cc1	Luciferase inh inconclusive, HEK cytotox 100µM, NIH3T3 tox inconclusive, NPR1 antag inconclusive
CN(C)S(=O)(=O)N1CCc2nc3cc(-c4ccccc4)[nH]n3c(=O)c2C1	Luciferase inh 0.447µM
COc1ccc(NC(=O)C2(C)CCc3cnc(Nc4ccccc4)nc32)cn1 (stereo not given)	HEK cytotox 100µM, NIH3T3 tox inconclusive
O=C(Nc1cccc(F)c1)Nc1cccc(-c2nnc3n2CCCC3)c1	none
COc1ccc(-c2ccc(-c3nc(CC(C)C)no3)cn2)c2cccnc12	GPT2 inhibitor inconclusive, HEK cytotox 25µM, NIH3T3 tox inconclusive, NPR1 antag inconclusive
Cc1ccc(Nc2ccnc(N3CCCC(C(=O)NCC(F)(F)F)C3)n2)cc1 (stereo not given)	HEK cytotox inconclusive, NIH3T3 tox 35.5µM (no result: Luciferase inh, NPR1 antag)
Cc1ccc(C2NC(=O)N(CC(=O)Nc3ccc(Br)c(C)c3)C3=C2C(=O)OC3)cc1 (stereo not given)	HEK cytotox inconclusive, NIH3T3 tox 35.5µM, NPR1 antag inconclusive
O=c1n(-c2ccncc2)nc2n1CCN(Cc1ccc(F)cc1)C2	HEK cytotox inconclusive, NIH3T3 tox inconclusive, NPR1 antag inconclusive
COc1cccc(-c2ccc(CN3CCCC(NC(=O)c4ccccc4Cl)C3)cc2)c1 (stereo not given)	HEK cytotox 20µM, NIH3T3 tox 28µM (no result: Luciferase inh, NPR1 antag)
CC(C)N1C[C@@H]2C[C@H]1C(=O)N(Cc1ccc(OC(F)(F)F)cc1)c1ccccc1O2	HEK cytotox 70.8µM, NIH3T3 tox inconclusive
O=C(Nc1cccc(C(F)(F)F)c1)O[C@@H]1CO[C@H]2[C@@H]1OC[C@@H]2n1cc(-c2ccccn2)nn1	HEK cytotox 35µM, NIH3T3 tox inconclusive, NPR1 antag inconclusive
CCn1nccc1C(=O)N1CC(Oc2cccc(-c3nc(C)no3)c2)C1	HEK cytotox inconclusive
Cc1ccc(C)c2c(C)c(C(=O)N3CCCC(O)(CN4CCCC4)C3)[nH]c12 (stereo not given)	HEK cytotox inconclusive, NIH3T3 tox inconclusive
CCc1cccc2c(C(CC(=O)NCC(C)C)c3cccc([N+](=O)[O-])c3)c[nH]c12 (stereo not given)	HEK cytotox inconclusive, NIH3T3 tox 35.5µM
Cc1nc2c(OCC(=O)c3ccccc3)cccn2c(=O)c1-c1cc(C)n(-c2ccccc2)n1	Luciferase inh 39.8µM, HEK cytotox inconclusive
O=C(Nc1ccc2c(c1)OCCO2)C1CCN(C(=O)N2CC3CC(C2)[C@H]2CCCC(=O)N2C3)CC1 (stereo not given in full)	Luciferase inh 20µM
COc1ccc(-c2ccc(C(=O)N(C)c3ccccc3)cc2)nn1	HEK cytotox 22µM, NIH3T3 tox 13µM (no result: GPT2 inhibitor, Luciferase inh, NPR1 antag)
c1cnc2nc(C3CCNC3)[nH]c2c1 (stereo not given)	none
Cc1ccc(C)c(S(=O)(=O)N2c3ccccc3CC2c2nc(C(C)C)no2)c1 (stereo not given)	HEK cytotox 14.1µM, NIH3T3 tox inconclusive (no result: Luciferase inh, NPR1 antag)
O=c1n(-c2ccncc2)nc2n1CCN(Cc1ccccc1)C2	Luciferase inh inconclusive, HEK cytotox 79.4µM, NIH3T3 tox inconclusive
O=C(NC1CCN(c2ccc3nnc(C4CC4)n3n2)C1)c1cccnc1 (stereo not given)	none (no result: GPT2 inhibitor, Luciferase inh, NPR1 antag)
C=CCOc1c(OC)ccc2c1CN(Cc1ccccc1)C(=O)CCN2CC(C)O (stereo not given)	NIH3T3 tox inconclusive (no result: GPT2 inhibitor, Luciferase inh, NPR1 antag)
Cc1cccc(NC(=O)N2CCC3(CC2)CC(N2CCOCC2)CCO3)c1 (stereo not given)	none
COc1ccc(-c2cc3c(cn2)CN(CCc2ccccc2)CCN3)cc1OC	Luciferase inh 70.8µM, HEK cytotox 63.1µM, NIH3T3 tox 39.8µM
C=CCOCC(O)CN1CCC(=O)N(Cc2ccco2)Cc2c1ccc(OC)c2OCC=C (stereo not given)	HEK cytotox inconclusive (no result: GPT2 inhibitor, Luciferase inh, NPR1 antag)
O=[S+]([O-])(c1cccc(C(F)(F)F)c1)N1CCN(c2ccnc3ccnn23)CC1	HEK cytotox inconclusive, NIH3T3 tox inconclusive (no result: Luciferase inh, NPR1 antag)
Cc1ccccc1-c1cc(O)c2c(c1)CNCCO2	none
CC(=O)Nc1ccc2nnc(-c3ccc(C(=O)N4CCCCCC4)cc3)n2c1	NIH3T3 tox inconclusive
COc1ccc(-c2cc(N3CCCC(NC(=O)c4ccccc4)C3)n[nH]2)cc1 (stereo not given)	Luciferase inh 22µM, HEK cytotox inconclusive, NIH3T3 tox inconclusive
COc1cccc(-c2cc3c(=O)n(CCNC(=O)Cc4cccs4)ccn3n2)c1	Luciferase inh 16µM, HEK cytotox inconclusive

Source: PubChem (National Center for Advancing Translational Sciences (NCATS))
